Assay results from PubChem BioAssay AID977606 (Broad Institute, 2014).
Out of some 1,500 compounds screened, about 430 (29%) were called active. How the calls were made is not given here. Not all results are given here. Entries that show only a call come without a potency. Potency and affinity values are given separately.

Experiment: glucose-independent GLuc insulin release activation – cell-based, INS-1E, Gaussia luciferase, luminescence, cherry-pick, counter-screen for glucose-dependent insulin secretion activators, dose response (AID 977606)
Settings: INS-1E Gaussia luciferase insulin secretion, no glucose, 100% = twice neutral-control luminescence; series mostly up to 35 µM

SMILES	outcome
C=CCOc1cccc(C(=O)N2CCC(CCC(=O)NC3CC3)CC2)c1	inactive
COc1ccc(CCNc2ccncn2)cc1OC	inactive
Cc1cc2cc(C#N)c(N3CCOCC3)nc2cc1Cl	inactive
CCN1CCN(CCCNC(=O)c2ccc3c(c2)N(Cc2ccccc2)CCS3)CC1	inactive
Nc1[nH]c(C(=O)c2ccccc2)c(-c2c(F)cccc2F)c1C(=O)c1ccc(Cl)c(Cl)c1	inactive
Cc1cn(CC(C)C)c(=O)n(-c2ccccc2)c1=O	inactive
COc1cc2c(cc1OC)CN(C(=O)Cc1ccccc1)CC2	inactive
COc1ccc(CC(=O)OCC(=O)N2CCc3ccccc32)cc1OC	inactive
CC/C(O)=C1\C(=O)CC(C)(C)CC1=Nc1ccccc1C	inactive
CC(C)(C)c1ccc(C#C[C@@H]2C=C[C@H]3OC(=O)CC/C=C/CCC(=O)OC[C@H]3O2)cc1	inactive
CC1CCc2nc(N)c(C#N)c(-c3ccncc3)c2C1 (configuration not stated)	inactive
Cc1c(C=O)c2ccccn2c1C(=O)c1ccc(F)cc1	inactive
COc1ccccc1Nc1c2c(nc3ccc(N)cc13)CCCC2	inactive
CN(C)c1ccc(CC(=O)N2CCCCC2c2cc(C(=O)Nc3ccccc3Cl)no2)cc1 (configuration not stated)	inactive
O=C(O)CNS(=O)(=O)c1ccc2c(c1)Cc1cc(S(=O)(=O)NCC(=O)O)ccc1-2	inactive
CCc1cc2c(COC(=O)c3cccc(S(C)(=O)=O)c3)cc(=O)oc2cc1O	inactive
CCN(CC)C(=O)Cn1cc(C(=O)C(=O)N2CCN(Cc3ccccc3)CC2)c2ccccc21	inactive
Cc1ccc(-c2nc3c(=O)n(C)c4ccccc4c3o2)cc1	inactive
O=C(CC(c1ccccc1)c1ccco1)N1CCOCC1 (configuration not stated)	inactive
CC(C)CCC(O)(CCC(C)C)C(=O)NN1CCCCC1	inactive
COc1ccc(C2=NN(c3ccc(C(=O)O)cc3)C(c3ccc(OC)c(OC)c3)C2)cc1 (configuration not stated)	inactive
CCOc1cc(C2C3=C(CC(C)(C)CC3=O)Nc3n[nH]c(C)c32)ccc1O (configuration not stated)	inactive
CC(C)CCN1C(=O)CSCC1(C)C(=O)NC(C)C (configuration not stated)	inactive

SMILES	outcome
CCCc1nnc2c(N(C)S(=O)(=O)c3ccc(C)cc3)nc3ccccc3n12	inactive
Cc1cc(=O)[nH]c2c1c(C)nn2C1CCCC1	inactive
N#Cc1sc2nc(C3CC3)cc(-c3ccccc3)c2c1N	inactive
COc1cc2c(cc1OC)C1=C(C#N)CCC(=NC(=O)c3ccco3)N1CC2	inactive
O=C(CN1C(=O)CCC1=O)Nc1cccc2c1C(=O)NC2=O	inactive
Cc1cc(-c2ccc(Br)cc2)n2nc(C)cc2n1	inactive
CSc1ncccc1C(=O)NCCc1ccccc1F	inactive
CCSc1nnc2ccc(-c3ccc(C)cc3)nn12	inactive
CSc1ccc2nnc(-c3cccc(F)c3)n2n1	inactive
O=C(CCCC(=O)c1ccccc1)NCc1ccccc1	inactive
O=C(CCc1nc2ccccc2c(=O)[nH]1)NNC(=O)c1cccc(Cl)c1	inactive
CCCn1c(=O)c(C(=O)NCc2ccccc2)c(O)c2ccccc21	inactive
CCOc1ccc(CCNC(=O)COC(=O)c2nccnc2N)cc1OCC	inactive
COc1ccccc1C(C)NS(=O)(=O)c1ccc(Cl)nc1 (configuration not stated)	inactive
COc1ccc(S(=O)(=O)N2CCC(C(=O)NCc3ccccn3)CC2)cc1OC	inactive
CN(C)CCCN(C(=O)CCOc1ccccc1)c1nc2ccc(F)cc2s1	inactive
COc1cc2c(cc1OC)CN(C(=O)CNS(=O)(=O)c1ccc(C)c(C)c1)CC2	inactive
Cc1ccc(-c2[nH]nc3c2C(c2cccnc2)C(C#N)=C(N)O3)cc1 (configuration not stated)	inactive
CC(=O)c1c(O)c2cccc3c2n(c1=O)CCC3	inactive
Cc1cccnc1NC(=O)c1ccc(S(=O)(=O)N2CCCCC2)cc1	inactive
O=C(NCCC1CCCCN1S(=O)(=O)c1ccc(F)cc1)C(=O)NCc1cccnc1 (configuration not stated)	inactive
CCOc1cc(OCC)cc(C(=O)Nc2cccnc2)c1	inactive
CCOc1ccc(NC(=O)[C@@H](NC(=O)OCc2ccccc2)[C@@H](C)CC)cc1	inactive

SMILES	outcome
Cc1ccc2c(=O)cc(C(=O)NC3CCS(=O)(=O)C3)oc2c1C (configuration not stated)	inactive
CCOC(=O)N1CCN(C(=O)COc2ccccc2OC)CC1	inactive
CN1CCCCCC1C(=O)N1CCC(N2CCC(C(=O)N3CCOCC3)CC2)CC1 (configuration not stated)	inactive
O=C(Nc1ncn[nH]1)c1ccc(Cl)c(Cl)c1	inactive
C/C(=N/NC(=O)c1ccc(Br)s1)c1ccncc1	inactive
C/C(=N/NC(=O)c1ccc(Br)o1)c1ccncc1	inactive
Cc1ccc(C(=O)Nc2cccc(C(=O)N/N=C/c3ccc(F)cc3)c2)cc1	inactive
COc1ccc(CC(=O)N2CCc3cc(OC)c(OC)cc3C2)cc1	inactive
COc1cccc(-n2c(=O)c3ccccc3n(CC(=O)NCC3CCCO3)c2=O)c1 (configuration not stated)	inactive
O=S(=O)(c1ccc(-c2csc(Nc3ccc(Br)cc3)n2)cc1)N1CCCC1	inactive
O=c1[nH]nc(-c2ccc(F)cc2)cc1Cc1cccs1	inactive
CCOCC(=O)Nc1c(C(=O)OCC)oc2ccccc12	inactive
CCCCNC(=O)c1ccccc1NC(=O)C1=C(C)OCCS1	inactive
COc1ccc(CNC(=O)CN2C(=O)NC3(CCCCCC3)C2=O)cc1	inactive
CCCCNC(=O)C1(C)CCN1C(=O)Cc1cccc2ccccc12 (configuration not stated)	inactive
CCOC(=O)C1=C(COC(=O)c2cccs2)NC(=O)NC1C (configuration not stated)	inactive
CCOc1ccc(CCNC(=O)COC(=O)c2cccc(N(C)C)c2)cc1OCC	inactive
O=S(=O)(NCc1ccccc1)c1ccc(-n2cccn2)cc1	inactive
CCCCc1nc(N)c(C#N)c(-c2ccco2)c1CCC	inactive
CC(C)n1cc(/C(N)=N/O)c(=O)n(Cc2ccccc2)c1=O	inactive
CCCc1nc(N)sc1C(=O)OCC	inactive
Cc1nc2ccccc2c2nc(NC(=O)C(F)(F)F)nn12	inactive
COC(=O)C[C@@H]1C=C[C@H](NC(=O)Cc2ccccn2)[C@@H](CO)O1	inactive

SMILES	outcome
CCCc1cc(=O)oc2cc(C)cc(OCC(=O)Nc3ccc(S(N)(=O)=O)cc3)c12	inactive
CCCOC(=O)Nc1ccc(S(=O)(=O)Nc2ncccn2)cc1	inactive
Cn1cc(Br)c(C(=O)NNC(=O)c2ccccc2)n1	inactive
Cc1[nH]n(-c2ccc(Br)cc2)c(=O)c1/C=N/NC(=O)c1ccccc1	inactive
O=S(=O)(c1ccc(NCCCO)nc1)N1CCOCC1	inactive
CCOc1ncccc1C(=O)OCC(=O)NCCc1ccc(S(N)(=O)=O)cc1	inactive
CCOC(=O)c1cn(-c2ccccc2)nc1-c1ccncc1	inactive
COCCNc1nc(NCCCN(C)C)c2sccc2n1	inactive
CCCc1nnc2n1N=C(c1ccc(OC)c(OC)c1)CS2	inactive
O=S(=O)(c1cccs1)N1CN(C2CCCCC2)c2nc3ccccc3nc21	inactive
Cc1nc(N)c(C#N)c(-c2cccnc2)c1-c1ccccc1	inactive
C=CCN1C(=O)c2n[nH]c(COC)c2C1c1ccc(F)cc1 (configuration not stated)	inactive
O=C1NC(c2ccccc2)c2c(-c3ccccc3)n[nH]c21 (configuration not stated)	inactive
CNC(=O)C(=O)NCC1OCCCN1S(=O)(=O)c1ccc(F)cc1C (configuration not stated)	inactive
COc1ccc(-c2ocnc2C(=O)Nc2ccc(N3CCOCC3)cc2N2CCOCC2)cc1OC	inactive
O=C(Cc1ccsc1)NNC(=O)c1ccccc1Cl	inactive
C/C=C1\COC(C(=O)NCc2ccccc2)(C(F)(F)F)C=C1C=C(C)C (configuration not stated)	inactive
CCC(CC)NC(=O)CN1CCN(S(=O)(=O)c2cccs2)CC1	inactive
COc1ccc(CCNC(=O)CCCc2nnc3n(C)c(=O)c4sccc4n23)cc1OC	inactive
Cc1cc(Oc2cccnc2)ccc1NC(=O)Cc1cn(C)c2ccccc12	inactive
Cc1ccc2c(c1)N(C(C)C(=O)NCc1cccs1)C(=O)CO2 (configuration not stated)	inactive
CCCn1c(C)cc(C)c(C#N)c1=O	inactive
COc1ccccc1-c1cnc2c(c1)C(=O)N([C@H](C)CO)C[C@@H](C)[C@@H](CN(C)C(C)=O)O2	inactive

SMILES	outcome
C[C@H]1CN([C@@H](C)CO)C(=O)c2cc(C#CCc3ccccc3)cnc2O[C@@H]1CN(C)C(=O)C1CC1	inactive
COCC(=O)N(C)C[C@H]1Oc2cc(Br)ccc2S(=O)(=O)N([C@H](C)CO)C[C@H]1C	inactive
C[C@H](CO)N1C[C@H](C)[C@@H](CN(C)C(=O)CC2CC2)Oc2cc(C#CC(C)(C)O)ccc2S1(=O)=O	inactive
Cc1c(P(=S)(c2ccccc2)c2ccccc2)[n+]2ccccc2n1C/C=C/c1ccccc1	inactive
COc1cc2c(cc1OC)-c1cc(Nc3ccccc3Br)nc(=O)n1CC2	inactive
CCNc1nc(C)nc2c1oc1ccccc12	inactive
O=C(COC(=O)c1ncc(Cl)c(Cl)c1Cl)NC1CCS(=O)(=O)C1 (configuration not stated)	inactive
Fc1ccccc1-c1nnc2ccc3ccccc3n12	inactive
O=c1c2ccccc2nnn1Cc1ccccc1	inactive
CCc1nc2n[nH]c(N)c2c2c1CCCC2	inactive
COCCNc1nc(NCCCN2CCCC2=O)c2sccc2n1	inactive
CCCCOc1ccc(C2=NNC(=O)CC2)cc1	inactive
CCc1cc2c(COC(=O)c3cccc(NS(C)(=O)=O)c3)cc(=O)oc2cc1O	inactive
COCCNc1nc(Oc2ccc(C(N)=O)cc2)c2sccc2n1	inactive
CC(C)Cc1nc2n[nH]c(N)c2c2c1COC(C)(C)C2	inactive
Cc1cc(C)c2oc(C(=O)Nc3ccc(S(=O)(=O)Nc4nccc(C)n4)cc3)cc(=O)c2c1	inactive
C=CCNC(=O)c1cc(-c2ccc3c(c2)OCO3)on1	inactive
O=C(N/N=C/c1ccc2c(c1)OCO2)c1ccc(Cl)cc1Cl	inactive
COc1ccc(C2CC(=O)Nc3sc(=N)c4c(N)c(C#N)c(N)nc4c32)cc1OC (configuration not stated)	inactive
Cc1ccsc1/C=N/n1c(-c2ccncc2)n[nH]c1=S	inactive
